# Laboratory results: publication PMC7862700, “An all-to-all approach to the identification of sequence-specific readers for epigenetic DNA modifications on cytosine”
# Legend:
# Test in all cases: DAPPL (digital affinity profiling via proximity ligation, sequencing); 10 mM Tris-HCl pH 7.5, 50 mM NaCl, 1 mM DTT, 4% glycerol, room temperature, 30 min; GST-TFs on glutathione beads, 16-mer random dsDNA library, 0.1% formaldehyde crosslink after washing; high values mean tight binding
# FEV = biological target: T1, FEV (Homo sapiens, UniProt Q99581 1-238); details: protein: recombinant; tags: N-terminal GST; dsDNA, one strand shown
# T1 sequence: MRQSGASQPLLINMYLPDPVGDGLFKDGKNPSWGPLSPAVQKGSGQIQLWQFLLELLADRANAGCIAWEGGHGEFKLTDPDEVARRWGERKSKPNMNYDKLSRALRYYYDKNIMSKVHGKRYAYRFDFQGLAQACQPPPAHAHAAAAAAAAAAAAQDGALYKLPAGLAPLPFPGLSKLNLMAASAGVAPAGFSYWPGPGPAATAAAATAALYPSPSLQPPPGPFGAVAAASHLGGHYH
# How it was run: (§1)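 In yeast, human transcription factors were expressed with a GST fusion, then pulled down on glutathione beads and given DNA barcodes. Pooled with a tag-only sample, they were exposed to 200 nmole of a 16-mer random double-stranded DNA library (Tris/NaCl/DTT/glycerol buffer, room temperature, 30 min), washed, crosslinked with 0.1% formaldehyde, proximity-ligated using BsaI/T4 ligase for 1 h at 37 °C, PCR-amplified and read on an Illumina NextSeq500. Each hexamer's frequency of reads for a factor, divided by the matching frequency for the tag-only sample, gives the binding signal.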
# ETV5 = ETV5 (Homo sapiens, UniProt P41161 1-510); details: protein: recombinant; tags: N-terminal GST; dsDNA, one strand shown
# ETV5, sequence (P41161 whole entry): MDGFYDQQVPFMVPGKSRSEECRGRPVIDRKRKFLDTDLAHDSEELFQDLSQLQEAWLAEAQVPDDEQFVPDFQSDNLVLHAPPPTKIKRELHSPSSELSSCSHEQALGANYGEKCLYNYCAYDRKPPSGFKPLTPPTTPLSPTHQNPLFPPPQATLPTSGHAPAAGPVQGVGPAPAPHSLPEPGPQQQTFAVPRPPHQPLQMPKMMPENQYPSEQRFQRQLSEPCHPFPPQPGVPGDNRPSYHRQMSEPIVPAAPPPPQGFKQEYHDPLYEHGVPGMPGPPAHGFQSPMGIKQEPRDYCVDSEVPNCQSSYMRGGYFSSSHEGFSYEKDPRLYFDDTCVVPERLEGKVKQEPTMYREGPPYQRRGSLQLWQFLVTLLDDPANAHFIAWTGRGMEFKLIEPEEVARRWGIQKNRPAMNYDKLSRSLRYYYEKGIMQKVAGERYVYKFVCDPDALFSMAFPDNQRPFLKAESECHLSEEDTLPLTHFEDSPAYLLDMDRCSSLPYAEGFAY
# How it was run: as §1
# HSF1 = HSF1 (Homo sapiens, UniProt Q00613 1-529); details: protein: recombinant; tags: N-terminal GST; chain copies: 3; dsDNA, one strand shown
# HSF1, sequence (Q00613 whole entry): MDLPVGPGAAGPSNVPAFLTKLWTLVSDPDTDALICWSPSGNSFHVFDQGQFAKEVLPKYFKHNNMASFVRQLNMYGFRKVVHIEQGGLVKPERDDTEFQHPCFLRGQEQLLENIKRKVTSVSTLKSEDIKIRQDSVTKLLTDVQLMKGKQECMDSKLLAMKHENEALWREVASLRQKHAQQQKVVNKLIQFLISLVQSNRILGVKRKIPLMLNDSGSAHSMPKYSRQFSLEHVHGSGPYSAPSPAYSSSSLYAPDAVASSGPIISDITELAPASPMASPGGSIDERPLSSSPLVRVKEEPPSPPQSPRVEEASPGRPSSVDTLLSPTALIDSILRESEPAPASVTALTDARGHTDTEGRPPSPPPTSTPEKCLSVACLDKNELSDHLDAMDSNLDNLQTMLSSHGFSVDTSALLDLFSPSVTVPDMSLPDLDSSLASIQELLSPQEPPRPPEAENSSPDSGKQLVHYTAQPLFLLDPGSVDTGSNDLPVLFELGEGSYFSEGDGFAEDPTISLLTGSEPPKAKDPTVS
# How it was run: as §1
# SPIC = biological target: T2, SPIC (Homo sapiens, UniProt Q8N5J4 1-248); details: protein: recombinant; tags: N-terminal GST; dsDNA, one strand shown
# T2 sequence: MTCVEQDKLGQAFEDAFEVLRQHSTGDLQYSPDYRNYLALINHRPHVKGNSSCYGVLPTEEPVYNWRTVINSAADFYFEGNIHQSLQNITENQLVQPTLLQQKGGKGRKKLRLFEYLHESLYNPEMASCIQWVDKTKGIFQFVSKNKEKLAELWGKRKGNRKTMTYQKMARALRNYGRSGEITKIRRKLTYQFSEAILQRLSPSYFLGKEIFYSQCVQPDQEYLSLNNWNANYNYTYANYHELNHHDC
# How it was run: as §1
# ELK4 = biological target: T3, ELK4 (Homo sapiens, UniProt P28324-2 1-405); details: protein: recombinant; tags: N-terminal GST; dsDNA, one strand shown
# T3 sequence: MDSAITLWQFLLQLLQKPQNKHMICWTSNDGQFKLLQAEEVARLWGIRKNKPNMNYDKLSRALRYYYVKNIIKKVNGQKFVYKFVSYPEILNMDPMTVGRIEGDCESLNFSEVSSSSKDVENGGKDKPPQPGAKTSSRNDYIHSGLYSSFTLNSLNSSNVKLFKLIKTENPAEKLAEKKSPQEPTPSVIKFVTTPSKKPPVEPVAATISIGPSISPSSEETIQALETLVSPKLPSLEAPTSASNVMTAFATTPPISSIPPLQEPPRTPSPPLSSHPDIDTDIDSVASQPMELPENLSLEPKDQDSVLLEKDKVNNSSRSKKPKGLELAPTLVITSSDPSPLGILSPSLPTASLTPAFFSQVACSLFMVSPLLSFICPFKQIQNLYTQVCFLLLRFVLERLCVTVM
# How it was run: as §1
# ELF3 = biological target: T4, ELF3 (Homo sapiens, UniProt P78545 1-371); details: protein: recombinant; tags: N-terminal GST; dsDNA, one strand shown
# T4 sequence: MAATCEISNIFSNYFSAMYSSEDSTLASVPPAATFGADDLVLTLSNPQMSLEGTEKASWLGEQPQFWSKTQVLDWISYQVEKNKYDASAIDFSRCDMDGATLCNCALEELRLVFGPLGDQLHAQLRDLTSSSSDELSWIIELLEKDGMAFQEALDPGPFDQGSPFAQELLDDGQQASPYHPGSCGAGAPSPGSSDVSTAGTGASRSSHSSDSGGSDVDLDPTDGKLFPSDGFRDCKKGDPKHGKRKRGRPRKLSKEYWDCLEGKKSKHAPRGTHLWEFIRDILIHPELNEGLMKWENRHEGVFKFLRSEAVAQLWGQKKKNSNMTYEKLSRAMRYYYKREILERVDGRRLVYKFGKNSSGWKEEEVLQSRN
# How it was run: as §1
# CRX = CRX (Homo sapiens, UniProt O43186 1-299); details: protein: recombinant; tags: N-terminal GST; dsDNA, one strand shown
# CRX, sequence (O43186 whole entry): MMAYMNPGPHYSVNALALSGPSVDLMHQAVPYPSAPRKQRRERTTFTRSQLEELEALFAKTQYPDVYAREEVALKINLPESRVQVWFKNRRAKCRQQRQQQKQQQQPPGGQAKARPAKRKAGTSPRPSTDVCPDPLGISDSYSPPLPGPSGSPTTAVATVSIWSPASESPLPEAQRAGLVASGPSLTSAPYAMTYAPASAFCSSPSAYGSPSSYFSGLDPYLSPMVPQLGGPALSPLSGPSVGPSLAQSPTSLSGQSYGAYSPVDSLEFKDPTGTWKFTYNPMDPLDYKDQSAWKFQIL
# How it was run: as §1
# ETV1 = ETV1 (Homo sapiens, UniProt P50549 1-477); details: protein: recombinant; tags: N-terminal GST; dsDNA, one strand shown
# ETV1, sequence (P50549 whole entry): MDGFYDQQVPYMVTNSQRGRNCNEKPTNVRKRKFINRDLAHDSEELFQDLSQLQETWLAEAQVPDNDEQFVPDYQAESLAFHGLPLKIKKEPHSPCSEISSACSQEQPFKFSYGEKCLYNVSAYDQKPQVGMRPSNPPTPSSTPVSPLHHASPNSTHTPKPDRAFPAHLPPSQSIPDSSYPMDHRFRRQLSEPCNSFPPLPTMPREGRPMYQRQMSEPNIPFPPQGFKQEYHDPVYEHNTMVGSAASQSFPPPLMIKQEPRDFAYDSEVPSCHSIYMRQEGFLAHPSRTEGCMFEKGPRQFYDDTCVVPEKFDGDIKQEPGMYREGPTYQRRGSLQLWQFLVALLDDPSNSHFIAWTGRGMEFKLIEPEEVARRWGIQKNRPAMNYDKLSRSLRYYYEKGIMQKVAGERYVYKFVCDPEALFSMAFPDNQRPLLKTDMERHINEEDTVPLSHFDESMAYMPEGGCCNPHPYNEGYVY
# How it was run: as §1
# ERF = biological target: T5, ERF (Homo sapiens, UniProt P50548 1-548); details: protein: recombinant; tags: N-terminal GST; dsDNA, one strand shown
# T5 sequence: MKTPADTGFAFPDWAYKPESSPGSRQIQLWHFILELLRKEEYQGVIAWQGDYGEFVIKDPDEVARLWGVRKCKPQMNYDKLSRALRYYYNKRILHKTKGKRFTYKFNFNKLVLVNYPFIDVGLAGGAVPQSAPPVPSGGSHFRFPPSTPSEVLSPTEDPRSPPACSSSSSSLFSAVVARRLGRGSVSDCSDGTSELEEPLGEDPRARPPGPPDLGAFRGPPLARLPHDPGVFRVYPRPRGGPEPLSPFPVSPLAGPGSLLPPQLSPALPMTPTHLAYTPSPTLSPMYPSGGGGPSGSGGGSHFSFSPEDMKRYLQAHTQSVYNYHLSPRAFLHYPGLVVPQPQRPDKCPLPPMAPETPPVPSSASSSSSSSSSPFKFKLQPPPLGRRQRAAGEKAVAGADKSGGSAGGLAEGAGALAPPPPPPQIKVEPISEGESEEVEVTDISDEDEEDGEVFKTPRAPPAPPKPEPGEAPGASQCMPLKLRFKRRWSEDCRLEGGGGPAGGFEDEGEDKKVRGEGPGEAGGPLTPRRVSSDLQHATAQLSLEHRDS
# How it was run: as §1
# ETV3L = biological target: T6, ETV3L (Homo sapiens, UniProt Q6ZN32 1-361); details: protein: recombinant; tags: N-terminal GST; dsDNA, one strand shown
# T6 sequence: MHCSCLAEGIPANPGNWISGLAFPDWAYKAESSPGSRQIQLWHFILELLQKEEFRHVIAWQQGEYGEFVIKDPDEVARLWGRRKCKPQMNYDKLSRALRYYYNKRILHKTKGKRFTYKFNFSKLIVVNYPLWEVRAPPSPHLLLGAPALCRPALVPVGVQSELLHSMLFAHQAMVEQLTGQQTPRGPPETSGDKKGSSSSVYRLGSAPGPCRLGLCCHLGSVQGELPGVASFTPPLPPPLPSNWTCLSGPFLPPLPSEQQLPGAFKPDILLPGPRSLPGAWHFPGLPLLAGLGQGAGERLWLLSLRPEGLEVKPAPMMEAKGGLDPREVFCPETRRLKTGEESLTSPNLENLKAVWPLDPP
# How it was run: as §1
# ETS2 = biological target: T7, ETS2 (Homo sapiens, UniProt P15036 1-469); details: protein: recombinant; tags: N-terminal GST; dsDNA, one strand shown
# T7 sequence: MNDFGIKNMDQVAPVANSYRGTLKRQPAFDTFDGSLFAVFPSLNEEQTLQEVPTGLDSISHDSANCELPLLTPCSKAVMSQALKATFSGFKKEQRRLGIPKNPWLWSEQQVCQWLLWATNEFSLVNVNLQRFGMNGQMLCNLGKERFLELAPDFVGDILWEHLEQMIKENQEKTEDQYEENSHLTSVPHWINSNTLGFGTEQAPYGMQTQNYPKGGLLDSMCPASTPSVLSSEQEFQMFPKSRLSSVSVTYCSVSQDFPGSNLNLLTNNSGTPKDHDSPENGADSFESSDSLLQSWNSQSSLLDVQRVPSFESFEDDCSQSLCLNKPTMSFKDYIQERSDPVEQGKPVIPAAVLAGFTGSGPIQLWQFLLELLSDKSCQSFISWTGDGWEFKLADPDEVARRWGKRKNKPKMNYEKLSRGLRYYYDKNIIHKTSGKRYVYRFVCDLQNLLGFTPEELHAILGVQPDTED
# How it was run: as §1
# SPDEF = biological target: T8, SPDEF (Homo sapiens, UniProt O95238 1-335); details: protein: recombinant; tags: N-terminal GST; dsDNA, one strand shown
# T8 sequence: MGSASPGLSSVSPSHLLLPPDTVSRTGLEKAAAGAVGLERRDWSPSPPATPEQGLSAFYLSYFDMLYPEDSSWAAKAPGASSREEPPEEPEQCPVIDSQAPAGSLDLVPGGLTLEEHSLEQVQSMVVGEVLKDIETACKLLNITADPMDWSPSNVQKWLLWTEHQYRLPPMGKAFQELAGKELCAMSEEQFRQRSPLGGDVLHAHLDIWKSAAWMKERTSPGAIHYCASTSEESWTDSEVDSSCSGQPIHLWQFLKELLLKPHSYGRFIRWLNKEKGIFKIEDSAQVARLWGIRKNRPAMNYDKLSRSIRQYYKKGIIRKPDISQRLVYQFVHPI
# How it was run: as §1
# ETV7 = biological target: T9, ETV7 (Homo sapiens, UniProt Q9Y603 1-341); details: protein: recombinant; tags: N-terminal GST; dsDNA, one strand shown
# T9 sequence: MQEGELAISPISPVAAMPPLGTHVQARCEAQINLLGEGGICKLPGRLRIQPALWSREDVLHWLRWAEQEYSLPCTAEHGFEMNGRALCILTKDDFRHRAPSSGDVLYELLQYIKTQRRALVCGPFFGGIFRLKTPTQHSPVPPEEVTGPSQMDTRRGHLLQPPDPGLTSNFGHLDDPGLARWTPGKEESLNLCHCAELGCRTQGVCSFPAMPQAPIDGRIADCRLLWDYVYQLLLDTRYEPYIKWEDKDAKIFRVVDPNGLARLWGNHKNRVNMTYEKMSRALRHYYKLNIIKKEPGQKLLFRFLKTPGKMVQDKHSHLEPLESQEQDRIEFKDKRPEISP
# How it was run: as §1
# ELF5 = biological target: T10, ELF5 (Homo sapiens, UniProt Q9UKW6-2 1-255); details: protein: recombinant; tags: N-terminal GST; dsDNA, one strand shown
# T10 sequence: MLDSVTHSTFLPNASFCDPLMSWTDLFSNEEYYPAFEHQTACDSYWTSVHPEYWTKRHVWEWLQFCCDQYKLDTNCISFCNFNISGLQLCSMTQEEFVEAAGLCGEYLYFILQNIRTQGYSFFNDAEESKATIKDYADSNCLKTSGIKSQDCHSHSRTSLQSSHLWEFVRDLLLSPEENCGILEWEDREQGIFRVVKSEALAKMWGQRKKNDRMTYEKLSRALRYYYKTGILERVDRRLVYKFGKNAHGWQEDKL
# How it was run: as §1
# ETV3 = biological target: T11, ETV3 (Homo sapiens, UniProt P41162-2 1-143); details: protein: recombinant; tags: N-terminal GST; dsDNA, one strand shown
# T11 sequence: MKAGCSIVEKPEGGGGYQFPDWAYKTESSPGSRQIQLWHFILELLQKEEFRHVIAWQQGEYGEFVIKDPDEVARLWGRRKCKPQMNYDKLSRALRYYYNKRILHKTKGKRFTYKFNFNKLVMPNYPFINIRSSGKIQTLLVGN
# How it was run: as §1
# ELF4 = ELF4 (Homo sapiens, UniProt Q99607 1-663); details: protein: recombinant; tags: N-terminal GST; dsDNA, one strand shown
# ELF4, sequence (Q99607 whole entry): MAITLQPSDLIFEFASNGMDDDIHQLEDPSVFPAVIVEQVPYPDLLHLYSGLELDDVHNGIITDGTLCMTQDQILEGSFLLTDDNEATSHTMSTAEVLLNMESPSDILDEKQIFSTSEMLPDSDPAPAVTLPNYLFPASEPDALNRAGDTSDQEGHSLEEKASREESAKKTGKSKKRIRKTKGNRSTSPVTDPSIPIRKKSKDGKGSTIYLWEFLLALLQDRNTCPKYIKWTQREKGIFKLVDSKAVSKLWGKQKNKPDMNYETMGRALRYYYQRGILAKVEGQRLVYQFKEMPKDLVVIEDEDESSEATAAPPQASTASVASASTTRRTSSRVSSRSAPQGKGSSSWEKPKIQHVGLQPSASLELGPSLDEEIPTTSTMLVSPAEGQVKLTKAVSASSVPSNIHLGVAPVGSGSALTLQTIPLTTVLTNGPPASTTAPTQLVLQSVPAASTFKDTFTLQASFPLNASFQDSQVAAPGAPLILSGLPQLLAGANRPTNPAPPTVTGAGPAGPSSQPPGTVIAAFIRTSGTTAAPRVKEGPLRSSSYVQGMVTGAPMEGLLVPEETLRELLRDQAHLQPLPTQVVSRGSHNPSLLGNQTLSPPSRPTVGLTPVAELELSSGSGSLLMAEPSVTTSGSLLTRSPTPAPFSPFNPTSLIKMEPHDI
# How it was run: as §1
# ETV2 = biological target: T12, ETV2 (Homo sapiens, UniProt O00321 1-342); details: protein: recombinant; tags: N-terminal GST; dsDNA, one strand shown
# T12 sequence: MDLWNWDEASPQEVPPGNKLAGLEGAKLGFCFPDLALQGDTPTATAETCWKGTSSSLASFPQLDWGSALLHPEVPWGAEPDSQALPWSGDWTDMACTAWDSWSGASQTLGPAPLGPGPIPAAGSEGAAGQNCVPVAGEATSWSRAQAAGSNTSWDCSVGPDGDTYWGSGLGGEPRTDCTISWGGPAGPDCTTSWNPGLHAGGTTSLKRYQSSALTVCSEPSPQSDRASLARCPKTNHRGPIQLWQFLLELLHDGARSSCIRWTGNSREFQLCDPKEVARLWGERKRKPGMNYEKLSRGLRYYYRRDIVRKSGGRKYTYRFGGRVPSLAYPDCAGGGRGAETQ
# How it was run: as §1
Sequence,binding signal (FEV),binding signal (ETV5),binding signal (HSF1),binding signal (SPIC),binding signal (ELK4),binding signal (ELF3),binding signal (CRX),binding signal (ETV1),binding signal (ERF),binding signal (ETV3L),binding signal (ETS2),binding signal (SPDEF),binding signal (ETV7),binding signal (ELF5),binding signal (ETV3),binding signal (ELF4),binding signal (ETV2)
TGTTCG,"1.01 fold enrichment (6-mer frequency, TF over GST control)","1.06 fold enrichment (6-mer frequency, TF over GST control)","1.6 fold enrichment (6-mer frequency, TF over GST control)","1.15 fold enrichment (6-mer frequency, TF over GST control)","1.01 fold enrichment (6-mer frequency, TF over GST control)","1.17 fold enrichment (6-mer frequency, TF over GST control)","1.06 fold enrichment (6-mer frequency, TF over GST control)","1.05 fold enrichment (6-mer frequency, TF over GST control)","1.2 fold enrichment (6-mer frequency, TF over GST control)","1.01 fold enrichment (6-mer frequency, TF over GST control)","1.15 fold enrichment (6-mer frequency, TF over GST control)","1.03 fold enrichment (6-mer frequency, TF over GST control)","1.15 fold enrichment (6-mer frequency, TF over GST control)","1.03 fold enrichment (6-mer frequency, TF over GST control)","1.01 fold enrichment (6-mer frequency, TF over GST control)",–,–
CTATGA,"1.08 fold enrichment (6-mer frequency, TF over GST control)","1.07 fold enrichment (6-mer frequency, TF over GST control)","1.04 fold enrichment (6-mer frequency, TF over GST control)","1.17 fold enrichment (6-mer frequency, TF over GST control)",–,"1.15 fold enrichment (6-mer frequency, TF over GST control)",–,"1.02 fold enrichment (6-mer frequency, TF over GST control)","1.12 fold enrichment (6-mer frequency, TF over GST control)",–,"1.15 fold enrichment (6-mer frequency, TF over GST control)","1.07 fold enrichment (6-mer frequency, TF over GST control)","1.08 fold enrichment (6-mer frequency, TF over GST control)","1 fold enrichment (6-mer frequency, TF over GST control)",–,"1.1 fold enrichment (6-mer frequency, TF over GST control)","1.19 fold enrichment (6-mer frequency, TF over GST control)"
